This note sets out measurements from PubChem BioAssay (Tox21).

“And” between values parts separate entries of the source, which are not always exact repeats. Equal values may be shown once. A number with no mark means an inactive call. Results filed as inconclusive are left out. The source made the active and inactive calls. Unless noted, the call rests on the fitted dose curve; in most records, active means well fitted curve in the direction sought with a large enough effect in the repeat runs; inconclusive means weak or mixed curves; inactive means no such curve, though single readings can be large; an effect the other way counts as inactive or inconclusive.

Test [1] concerns the target Progesterone receptor (Homo sapiens) (UniProt P06401). Put plainly: qHTS assay to identify small molecule agonists of the progesterone receptor (PR) signaling pathway (AID 1346784; calls by dose curve; further: nearly all actives have a fitted effect of over 30% in size). The procedure, abridged:
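Using charcoal-stripped serum (2%) to limit endogenous steroids, PR-UAS-bla HEK 293T cells received compounds for 16 hr at 37C after 6 hr plating; beta-lactamase FRET fluorescence was recorded following 2 hr substrate loading at room temperature.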

Test [2] has the same target. Nature of the test: qHTS assay to identify small molecule antagonists of the progesterone receptor (PR) signaling pathway (AID 1346795; active means well fitted inhibition curve with a large enough effect in the signal ratio in the repeat runs, not every such curve was filed as active; the % refers to the signal ratio). The procedure, abridged: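 Inhibition of R5020-induced (1 nM final) beta-lactamase reporter signal in PR-UAS-bla HEK293T cells was scored by FRET fluorescence after overnight (16 hr) compound treatment.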
The nature of test [3]: qHTS assay to identify small molecule antagonists of the progesterone receptor (PR) signaling pathway - cell viability counter screen (AID 1346798). Further: series mostly up to about 92 µM; nearly all actives have a fitted effect of over 50% in size. A digest of the protocol:
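ATP content as viability readout: CellTiter-Glo luminescence, 30 min room temperature, in PR-UAS-bla HEK293T cells after 16 hr compound/R5020 treatment at 37C and 5% CO2.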

The nature of test [4]: qHTS assay to identify small molecule agonists of the progesterone receptor (PR) signaling pathway - cell viability counter screen (AID 1346799; calls by dose curve; further: nearly all actives have a fitted effect of over 45% in size). The procedure, abridged:
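Cytotoxicity in PR-bla HEK293T cells: 16 h compound, 37C; CellTiter-Glo added post-FRET read; luminescence after 30 min RT.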

Test [5] can be described thus: qHTS assay to identify small molecule antagonists of the TGF-beta/Smad signaling pathway - cell viability counter screen (AID 1346824). Further: nearly all actives have a fitted effect of over 50% in size. The procedure, abridged: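 SBE-bla HEK 293T cells, incubated overnight, then compound plus 0.25 ng/mL TGF-beta1 (stock added) for 5 hr at 37 C. Viability was read in the same wells by CellTiter-Glo luminescence after 30 min at room temperature.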

Test [6] can be described thus: qHTS assay to identify small molecule agonists of the TGF-beta/Smad signaling pathway - cell viability counter screen (AID 1346829). Further: top concentration of the series differs between compounds; nearly all actives have a fitted effect of over 45% in size. The procedure, abridged: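 SBE-bla HEK 293T cells plated overnight, compound exposure 5 hr at 37 C. Viability read in the same wells by CellTiter-Glo luminescence after 30 min at room temperature, following the beta-lactamase read.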

Test [7] is described as follows: qHTS assay to identify small molecule agonists of the TGF-beta/Smad signaling pathway (AID 1346859; active means well fitted activation curve with a large enough effect in the signal ratio in the repeat runs, not every such curve was filed as active; the % refers to the signal ratio; further: series mostly up to about 77 µM). The procedure, abridged:
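Stable Smad binding element-beta-lactamase HEK 293T cells; 5 hr compound exposure at 37 C under 5% CO2; 2 hr room-temperature substrate step; fluorescence excited at 405 nm, collected at 460 nm and 530 nm.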

The target of test [8] is Thyrotropin-releasing hormone receptor (Homo sapiens) (UniProt P34981). Nature of the test: qHTS assay to identify small molecule antagonists of the thyrotropin-releasing hormone receptor (TRHR) signaling pathway (AID 1346877; active means well fitted inhibition curve with a large enough effect in the repeat runs, not every such curve was filed as active; further: series mostly up to about 51 µM). The procedure, abridged:
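TRHR-expressing HEK293 cells loaded with calcium dye for 2 h at 37 C; compounds pre-incubated 5 min at room temperature before TRH challenge at 1 nM final. Intracellular calcium fluorescence read kinetically for 3 min; 15 concentrations in triplicate.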

For test [9] the target is unchanged. Put plainly: qHTS assay to identify small molecule agonists of the thyrotropin-releasing hormone receptor (TRHR) signaling pathway (AID 1346891; calls by dose curve; further: series mostly up to about 58 µM). A digest of the protocol:
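In 1536-format, 1500 TRHR-Hek293 cells per well grew 18 h, took up calcium dye for 2 h at 37 °C, received compound, and were read kinetically; 15-point titrations, triplicates.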

Test [10] in a line: Human pregnane X receptor (PXR) small molecule agonists, qHTS cell viability counter screen (AID 1346977). Further: nearly all actives have a fitted effect of over 50% in size. A digest of the protocol: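 Readout is CellTiter-Fluor fluorescence from PXR-Luc HepG2 cells. Plated cells rested 5hr, then were treated with compounds for 24hr at 37C and 5% CO2, with reagent present during the last hour.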
Test [11] in a line: Caspase-3/7 induction in HepG2 cells by small molecules, qHTS assay (AID 1346978). Further: nearly all actives have a fitted effect of over 15% in size. Further: potency means the concentration at half of the fitted maximal effect. The procedure, abridged: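 Wild-type HepG2 cells, 2,000/well, settled 5 hr at 37 C and 5% CO2, then compound-treated for 17 hr; caspase-3/7 activity read by luminescent Caspase-Glo 3/7 after 30 min at room temperature.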
Test [12] in a line: Caspase-3/7 induction in CHO-K1 cells by small molecules, qHTS cell viability counter screen (AID 1346979). Further: nearly all actives have a fitted effect of over 35% in size. A digest of the protocol:
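To flag cytotoxic compounds, treated CHO-K1 wild-type cells were given CellTiter-Fluor at 16hr and read fluorescently after 1hr at 37C; the caspase-3/7 luminescence was measured in these same wells.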

A short description of test [13]: Caspase-3/7 induction in CHO-K1 cells by small molecules, qHTS assay (AID 1346980). Further: nearly all actives have a fitted effect of over 15% in size. A digest of the protocol:
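Wild-type CHO-K1 cells exposed to compounds for 17hr at 37 C, 5% CO2. Caspase-3/7 activity then measured by Caspase-Glo 3/7 luminescence after 30min at room temperature.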

In test [14] the target is Nuclear receptor subfamily 1 group I member 2 (Homo sapiens) (UniProt O75469). Nature of the test: Human pregnane X receptor (PXR) small molecule agonists, qHTS assay (AID 1346982). Further: nearly all actives have a fitted effect of over 35% in size. The procedure, abridged:
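PXR-Luc HepG2 reporter cells (CYP3A4-driven luciferase) in 5% charcoal-stripped FBS medium, plated 5 h before compound addition, then treated 24 h at 37C. Luciferase read by ONE-Glo luminescence after 30 min at room temperature.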

The target of test [15] is Cytochrome P450 2D6 (Homo sapiens) (UniProt P10635). Put plainly: Cytochrome P450 Family 2 Subfamily D Member 6 (CYP2D6) small molecule antagonists: luciferase reporter qHTS assay (AID 1671196). Further: nearly all actives have a fitted effect of over 50% in size. Further: potency means the concentration at half of the fitted maximal effect. A digest of the protocol:
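Cell-free P450-Glo system: CYP2D6 with proluciferin substrate was pre-incubated with compound for 10 min, then reacted with NADPH regeneration for 1 h at room temperature. Luciferin product was detected after 20 min, and data were reported as relative luminescence units.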

Test [16] addresses Cytochrome P450 2C19 (Homo sapiens) (UniProt P33261). Put plainly: Cytochrome P450 Family 2 Subfamily C Member 19 (CYP2C19) small molecule antagonists: luciferase reporter qHTS assay (AID 1671197). Further: nearly all actives have a fitted effect of over 65% in size. Further: potency means the concentration at half of the fitted maximal effect. A digest of the protocol:
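P450-Glo CYP2C19 system: enzyme-substrate mix with compound 10 min at room temperature, then NADPH regeneration solution, 1 h at 37C. Proluciferin-to-luciferin conversion detected by luminescence after 20 min with detection reagent; ketoconazole as positive control.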

Test [17] can be described thus: Caspase-3/7 induction in HepG2 cells by small molecules, qHTS cell viability counter screen (AID 1346981). Further: series mostly up to about 92 µM; nearly all actives have a fitted effect of over 30% in size. The procedure, abridged:
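Wild-type HepG2 cells, 2,000/well, settled 5 hr at 37 C, 5% CO2 before compound addition. Viability read by CellTiter-Fluor fluorescence, reagent added after 16 hr compound exposure, then 1 hr at 37C, in the same wells as the caspase read.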

Test [18] concerns the target Nuclear receptor subfamily 1 group I member 2 (Rattus norvegicus) (UniProt Q9R1A7). Nature of the test: Rat pregnane X receptor (rPXR) activation by small molecules, qHTS assay (AID 1346983). Further: nearly all actives have a fitted effect of over 20% in size. Particulars: rPXR luciferase reporter cells, One-Glo luminescence, 24 h; max activation: active compounds read high. A digest of the protocol:
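Cell-based rPXR activation assay: rPXR cells, 2,000 per well, rested 5hr at 37 C, then exposed to compounds in DMSO for 24 hr at 37 C. Luciferase activity read by One-Glo luminescence after 30 min at room temperature.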

The target of test [19] is Nuclear receptor subfamily 1 group I member 2 (Homo sapiens) (UniProt O75469). Nature of the test: CYP3A4 induction through human pregnane X receptor (PXR) by small molecules, qHTS assay (AID 1346984). Further: nearly all actives have a fitted effect of over 40% in size. A digest of the protocol: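 DPX-2 HepG2 cells carrying a PXR response element and CYP3A4-promoter luciferase construct, treated with compounds 24 hr at 37C. Then P450-Glo CYP3A4 Luciferin-IPA substrate (3uM final) for 3 hr at 37C, One-Glo added, luminescence read.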

Test [20] has the same target. Nature of the test: Human pregnane X receptor (PXR) activation by small molecules, qHTS assay (AID 1346985). Further: nearly all actives have a fitted effect of over 40% in size. The procedure, abridged: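 DPX-2 cells (HepG2 co-transfected with a PXR response element and a CYP3A4-promoter luciferase construct) were seeded at 2,000 per well, rested 5 hr at 37C, then exposed to DMSO-dissolved compounds for 24 hr. Activation was read as luciferase luminescence.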
On the % scale 0 is the no-effect control and ±100 the full control effect.

Chain of Thyrotropin-releasing hormone receptor (Homo sapiens) (P34981 whole entry, looked up): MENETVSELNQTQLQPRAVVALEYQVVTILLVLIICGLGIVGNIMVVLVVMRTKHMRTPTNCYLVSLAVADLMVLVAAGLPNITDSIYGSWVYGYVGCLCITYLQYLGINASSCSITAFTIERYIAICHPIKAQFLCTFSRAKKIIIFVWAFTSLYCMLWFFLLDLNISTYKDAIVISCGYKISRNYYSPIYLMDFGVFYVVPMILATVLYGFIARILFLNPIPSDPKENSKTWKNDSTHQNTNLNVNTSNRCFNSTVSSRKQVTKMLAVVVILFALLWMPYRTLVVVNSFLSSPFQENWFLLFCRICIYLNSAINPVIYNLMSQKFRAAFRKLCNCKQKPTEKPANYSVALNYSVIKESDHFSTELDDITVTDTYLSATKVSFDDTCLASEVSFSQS
Chain of Cytochrome P450 2D6 (Homo sapiens) (P10635 whole entry, looked up): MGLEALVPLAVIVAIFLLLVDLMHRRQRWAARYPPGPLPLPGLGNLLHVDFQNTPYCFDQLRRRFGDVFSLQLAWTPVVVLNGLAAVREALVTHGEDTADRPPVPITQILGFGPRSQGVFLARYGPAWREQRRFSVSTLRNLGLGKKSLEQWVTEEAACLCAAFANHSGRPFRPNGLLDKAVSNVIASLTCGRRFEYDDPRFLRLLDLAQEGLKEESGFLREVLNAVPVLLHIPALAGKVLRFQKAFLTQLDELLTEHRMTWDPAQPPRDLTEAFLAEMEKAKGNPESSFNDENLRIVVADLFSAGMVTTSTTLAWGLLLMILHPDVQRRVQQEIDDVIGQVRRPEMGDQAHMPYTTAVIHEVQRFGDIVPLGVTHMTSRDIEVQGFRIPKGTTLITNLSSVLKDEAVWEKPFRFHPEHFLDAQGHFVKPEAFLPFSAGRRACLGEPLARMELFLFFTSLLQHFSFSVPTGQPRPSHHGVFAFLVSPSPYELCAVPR
Chain of Progesterone receptor (Homo sapiens) (P06401 whole entry, looked up): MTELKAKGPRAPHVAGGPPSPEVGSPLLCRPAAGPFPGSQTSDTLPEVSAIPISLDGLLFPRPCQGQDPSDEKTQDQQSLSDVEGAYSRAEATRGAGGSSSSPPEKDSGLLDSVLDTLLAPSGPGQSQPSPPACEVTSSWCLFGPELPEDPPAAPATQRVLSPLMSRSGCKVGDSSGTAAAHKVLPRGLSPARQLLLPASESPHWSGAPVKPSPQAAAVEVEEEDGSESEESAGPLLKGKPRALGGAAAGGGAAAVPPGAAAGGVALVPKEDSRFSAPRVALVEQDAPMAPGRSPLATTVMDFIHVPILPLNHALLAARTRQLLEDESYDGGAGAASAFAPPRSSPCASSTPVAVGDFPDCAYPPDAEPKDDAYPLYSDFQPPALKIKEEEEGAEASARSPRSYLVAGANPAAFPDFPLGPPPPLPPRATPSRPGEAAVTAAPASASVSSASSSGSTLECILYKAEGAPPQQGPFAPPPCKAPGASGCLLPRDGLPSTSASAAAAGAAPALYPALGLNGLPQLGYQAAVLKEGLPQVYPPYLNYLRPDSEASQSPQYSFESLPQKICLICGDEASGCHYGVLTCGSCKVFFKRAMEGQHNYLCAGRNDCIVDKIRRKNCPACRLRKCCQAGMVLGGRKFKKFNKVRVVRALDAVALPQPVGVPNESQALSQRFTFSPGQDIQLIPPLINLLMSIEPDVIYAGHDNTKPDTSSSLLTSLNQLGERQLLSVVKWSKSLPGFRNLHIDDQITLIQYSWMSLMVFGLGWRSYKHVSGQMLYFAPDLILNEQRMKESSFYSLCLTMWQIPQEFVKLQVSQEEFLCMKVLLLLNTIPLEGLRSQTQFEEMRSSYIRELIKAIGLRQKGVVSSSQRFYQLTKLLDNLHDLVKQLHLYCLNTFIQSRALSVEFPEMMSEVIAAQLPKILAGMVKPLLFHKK
Chain of Nuclear receptor subfamily 1 group I member 2 (Homo sapiens) (O75469 whole entry, looked up): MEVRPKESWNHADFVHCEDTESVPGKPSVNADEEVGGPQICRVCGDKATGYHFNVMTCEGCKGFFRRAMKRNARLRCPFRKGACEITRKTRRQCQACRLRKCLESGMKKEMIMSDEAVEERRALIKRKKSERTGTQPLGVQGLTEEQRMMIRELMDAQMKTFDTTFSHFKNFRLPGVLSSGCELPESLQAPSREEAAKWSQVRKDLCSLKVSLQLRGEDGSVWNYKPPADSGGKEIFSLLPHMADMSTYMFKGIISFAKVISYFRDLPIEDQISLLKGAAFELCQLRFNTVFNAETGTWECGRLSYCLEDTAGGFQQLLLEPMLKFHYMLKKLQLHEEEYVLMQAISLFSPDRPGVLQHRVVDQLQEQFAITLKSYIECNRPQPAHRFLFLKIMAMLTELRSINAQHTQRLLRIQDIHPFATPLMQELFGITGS
Chain of Cytochrome P450 2C19 (Homo sapiens) (P33261 whole entry, looked up): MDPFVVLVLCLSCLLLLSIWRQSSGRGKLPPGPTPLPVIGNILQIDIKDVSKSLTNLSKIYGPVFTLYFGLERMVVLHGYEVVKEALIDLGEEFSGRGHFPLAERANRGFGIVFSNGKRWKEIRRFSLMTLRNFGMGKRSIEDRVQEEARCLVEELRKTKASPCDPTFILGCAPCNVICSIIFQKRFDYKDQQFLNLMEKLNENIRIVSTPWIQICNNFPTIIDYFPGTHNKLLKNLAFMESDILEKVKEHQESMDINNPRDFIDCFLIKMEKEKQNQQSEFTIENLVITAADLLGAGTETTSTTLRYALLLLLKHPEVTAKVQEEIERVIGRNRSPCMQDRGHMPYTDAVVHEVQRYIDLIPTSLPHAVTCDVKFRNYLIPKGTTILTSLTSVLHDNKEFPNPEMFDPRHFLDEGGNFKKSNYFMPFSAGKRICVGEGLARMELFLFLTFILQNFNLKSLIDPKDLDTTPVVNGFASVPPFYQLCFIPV
Chain of Nuclear receptor subfamily 1 group I member 2 (Rattus norvegicus) (Q9R1A7 whole entry, looked up): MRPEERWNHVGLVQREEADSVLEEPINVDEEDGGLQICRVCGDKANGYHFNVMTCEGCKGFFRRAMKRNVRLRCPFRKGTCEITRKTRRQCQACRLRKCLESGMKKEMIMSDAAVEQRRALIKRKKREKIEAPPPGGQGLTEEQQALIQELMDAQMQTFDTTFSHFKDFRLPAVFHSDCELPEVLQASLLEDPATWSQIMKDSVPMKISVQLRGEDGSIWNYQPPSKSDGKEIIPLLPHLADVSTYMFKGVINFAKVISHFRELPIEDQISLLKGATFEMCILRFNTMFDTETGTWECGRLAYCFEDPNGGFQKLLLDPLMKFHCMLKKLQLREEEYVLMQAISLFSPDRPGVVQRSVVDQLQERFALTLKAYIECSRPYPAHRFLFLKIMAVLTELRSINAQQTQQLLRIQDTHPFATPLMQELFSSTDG

As for `CCOCOCC`, the outcome in test [1] was inactive. In addition, the Potency result in [2], in [3], in test [4], in [5], in test [6] and in [7] was “inactive” each time. Also, the Potency entry in [8], in [9], in test [10], in [11], in test [12] and in test [13] was “inactive” each time. The Potency entry in test [14], in test [15] and in test [16] was “inactive” in each case.

For `c1cc[nH]c1`, in [1], the outcome was inactive. In addition, the Potency entry in [2], in test [3], in test [4], in [5], in [6] and in [7] was “inactive” each time. Moreover, the Potency result in test [8], in test [9], in test [10], in [11], in test [12] and in test [13] was “inactive” throughout. For the same compound, the Potency result in test [17], in test [14], in [15] and in [16] was “inactive” throughout.

As for `CC(C)c1ccc(O)c(C(C)C)c1`, the compound was called inactive in test [1]. The Potency entry in test [2], in [3], in [4], in test [5], in test [6] and in test [7] was “inactive” each time. Besides, the Potency entry in test [8], in [9], in [10], in [13], in [17] and in [14] was “inactive” each time. For the same compound, in test [15], the Potency result is “inactive”. For the same compound, the values for the Potency in [11] and in test [16] were 61.1 µM (active) and 7.1 µM (active), respectively.

`CC1(C)C(=O)N(Br)C(=O)N1Br`: in test [1], the call was inactive. Further, the Potency result in test [2], in [3], in test [4], in [5], in [6] and in test [7] was “inactive” throughout. Besides, the Potency result in test [10], in test [11], in [12], in test [13], in test [17] and in [14] was “inactive” each time. In addition, in [16], the Potency result is “inactive”.

Regarding `CCCC(C)CCC(C)=O` (configuration not stated), in test [1], the result was inactive. Besides, the Potency entry in test [2], in test [3], in [4], in test [5], in [6] and in [7] was “inactive” in each case. The Potency result in [9], in [10], in test [11], in test [12], in [13] and in test [17] was “inactive” each time. Besides, the Potency entry in test [14] and in test [16] was “inactive” each time.

With `CCN(CC)CCSC(=O)C(c1ccccc1)c1ccccc1`, the result in test [1] was inactive. The Potency result in [2], in test [3], in test [4], in test [5], in test [6] and in [7] was “inactive” throughout. Further, the Potency result in [8], in test [11], in test [13], in test [17], in test [19] and in [20] was “inactive” throughout. Moreover, the max activation in [18] is 3.39% and -0.327%. Besides, the Potency in test [15] was 4.9 µM (active); in test [16], 6.92 µM (active).

As to `CCO[Si](C)(C)OCC`, the outcome in [1] was inactive. Besides, the Potency entry in [2], in test [3], in [4], in test [5], in [6] and in test [7] was “inactive” throughout. Besides, the Potency entry in test [10], in test [11], in test [12], in [13], in test [17] and in [14] was “inactive” each time. Besides, the Potency result in [15] was “inactive”.

As to `CCOCN(C(=O)CS(=O)(=O)O)c1c(C)cccc1CC`, the call in test [1] was inactive. The Potency result in test [2], in [3], in test [4], in [5], in [6] and in [7] was “inactive” each time. Besides, the Potency entry in test [8], in test [10], in test [11], in [12], in test [13] and in test [17] was “inactive” in each case. The Potency result in [14] and in [15] was “inactive” each time.

As to `CC(=O)O[C@@H]1C[C@@H]2CC[C@@]1(C)C2(C)C`, in test [1], the compound was called inactive. Moreover, the Potency result in test [2], in [3], in [4], in test [5], in test [6] and in test [7] was “inactive” throughout. Besides, the Potency result in [10], in test [11], in [12], in test [13], in test [17] and in [14] was “inactive” each time. The Potency entry in [16] was “inactive”.
